Results as given in PubChem BioAssay AID651789 (National Center for Advancing Translational Sciences (NCATS), 2012).
Results filed as inconclusive are left out. Where a call stands in place of a potency, no number is given. Active and inactive are the calls of the source. Calls come from the whole dose curve; as a rule, active = well fitted inhibition curve with a large enough effect; inconclusive = small, poorly fitted or top-dose-only effect; inactive = no such curve, though single readings can be large or run the other way.

Assay: Acumen qHTS Assay for Inhibitors of the mTORC1 Signaling Pathway in WT MEF Cells: Hit Validation; note: nearly all actives have a fitted effect of over 60% in size
Settings: Acumen imaging; series mostly up to 37.3 µM
Procedure, shortened: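 Read-out is immunofluorescent phospho-rpS6 (Ser235/236) normalised to PI-stained cell number, reported as % active cells using a 7.5 nM rapamycin threshold. Cells: WT or Tsc2-/-, p53-/- MEFs, compound-exposed 24 h at 37C; PI count also tracks viability.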
Potency is the fitted concentration of half-maximal effect.

SMILES | Potency
C=C(C)CSc1nc(-c2ccccc2)cc(-c2ccc(OC)cc2)c1C#N | inactive
CCc1ccc(OCC(=O)Nc2ccc3oc(-c4ccc(OC)cc4)nc3c2)cc1 | inactive
CCOc1ccccc1NC(=O)Cn1c(=O)n(CCC(=O)NCc2ccc3c(c2)OCO3)c(=O)c2ccccc21 | inactive
Cc1nc2ccc(S(=O)(=O)CCC(=O)Nc3ccc(Cl)cc3)cc2s1 | inactive
COc1ccc(NC(=O)c2c(NC(=O)COc3ccccc3)sc3c2CCC(C)C3)cc1 (stereo unspecified) | inactive
Cc1ccc(C(C)C)c(OCC(=O)Nc2cc(-c3nc4ccccc4[nH]3)ccc2C)c1 | inactive
Cc1ccc(-c2nn(C)c(=O)c3ccccc23)cc1S(=O)(=O)NCCCN(C)C | inactive
Cc1cccc(CSCCNC(=O)CN(c2ccccc2)S(=O)(=O)N(C)C)c1 | inactive
COc1ccc(-c2noc(CSc3nc(N)cc(=O)[nH]3)n2)cc1 | inactive
CCC1=Nc2cc(C(=O)NC3CCCC3)ccc2Sc2ccc(Br)cc21 | 1.85 µM (active)
CCc1ccc(-c2nc(CSCC(=O)NCc3ccc(C)cc3)c(C)o2)cc1 | inactive
Cc1ccc(S(=O)(=O)c2nc(-c3ccco3)oc2SC(C)c2ccccc2)cc1 (stereo unspecified) | inactive
COc1ccc(-c2nc(CCNC(=O)c3c(F)cccc3Cl)cs2)cc1 | inactive
CCC(=O)C1=C(c2ccc(F)cc2)N(C(=O)CC)n2cnnc2S1 | inactive
CCOC(=O)c1c(NC(=O)c2nc(S(C)(=O)=O)ncc2Cl)sc(C(C)=O)c1C | 2.07 µM (active)
COc1cc(OC)cc(C(=O)NCCc2csc(-c3cccc(C)c3)n2)c1 | inactive
